Where “and” joins values, the source holds several entries; their conditions need not be identical. Identical values can stand only once. The campaign covered roughly 110,000 compounds. About 730 (0.66%) were called active. This is one part of a sample in which actives are shown more often than they occur. Unmarked numbers belong to inactive results. Cut-off read from the data, not from the text of the source: active = inhibition above about 50%; inconclusive = no clear call, values can overlap the other calls; inactive = below that.

The target of the test is Tyrosine-protein phosphatase non-receptor type 7 (Homo sapiens) (UniProt P35236). Nature of the test: inhibitors of human HePTP phosphatase, primary screen, biochemical, absorbance, leukemia target (AID 521).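 Note: plate controls were vehicle for no effect and reference inhibitor for full effect.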 Particulars: recombinant HePTP phosphatase activity, OD absorbance; at 20 µM; hits give high values.
Sequence of Tyrosine-protein phosphatase non-receptor type 7 (Homo sapiens) (P35236 whole entry, looked up): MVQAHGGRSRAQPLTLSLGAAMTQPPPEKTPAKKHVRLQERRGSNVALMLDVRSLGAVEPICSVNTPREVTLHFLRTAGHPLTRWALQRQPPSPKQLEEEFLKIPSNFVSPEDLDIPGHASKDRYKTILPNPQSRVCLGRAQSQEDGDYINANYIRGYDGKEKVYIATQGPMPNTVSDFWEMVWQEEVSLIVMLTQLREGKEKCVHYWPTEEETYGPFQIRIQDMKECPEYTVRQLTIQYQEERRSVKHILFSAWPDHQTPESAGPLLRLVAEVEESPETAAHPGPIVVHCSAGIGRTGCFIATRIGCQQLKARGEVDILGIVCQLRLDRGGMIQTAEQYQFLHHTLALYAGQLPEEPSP
What is called inhibition is the drop in the measured response relative to a control, in per cent. Take `CCCOc1ccccc1N/C(=N/S(=O)(=O)c1ccc(C)cc1)Nc1nc(C)cc(C)n1`: the inhibition was -1.6%. For the compound `Cc1ccc(N(CC(O)CN2CCCC2)S(=O)(=O)c2ccccc2)cc1` (centres undefined), the inhibition is -3.8%. In the case of `CCN1C(=O)/C(=C\c2cn(CCOc3ccc(Br)cc3)c3ccccc23)SC1=S` it was 2.4%; in that of `COc1ccccc1NCN1C(=O)S/C(=C/c2ccccc2F)C1=O`, -9.9%; in that of `CCOc1ccc(C(=O)Nc2ccc(I)cc2Cl)cc1[N+](=O)[O-]`, 3.7%. Then `Cc1cccc(NC(=O)c2ccc(NC(=O)COc3ccc(Cl)cc3Cl)cc2)c1`, with 6.4%. In the case of `O=C(O)c1cc(-c2ccc(C=C3C(=O)c4ccccc4C3=O)o2)ccc1O` it was 102% (active); in that of `Cc1[nH]n(-c2ccccc2)c(=O)c1C(c1ccc(C(F)(F)F)cc1)c1c(C)[nH]n(-c2ccccc2)c1=O`, 104% (active).

Consider `COc1cc(OC)cc(C(=O)N/N=C(\C)CC(=O)Nc2ccccc2-c2ccccc2)c1`, for which the inhibition is -23.1%. In the case of `CCOC(=O)c1ccc(N2NC(=O)/C(=C/c3ccc(Br)cc3)C2=O)cc1` it was 6.5%. In the case of `N#Cc1c(N)nc2cc(N)ccc2c1-c1ccc(O)cc1` it was 104% (active); in that of `Cc1ccc(C)c(-c2cc(C(=O)NN)c3ccccc3n2)c1`, 5%. Then `CC(=O)NC1=NC(=O)/C(=C\c2ccc(-c3cc([N+](=O)[O-])ccc3C)o2)S1`, with -13.7%; and `CSc1nc(N)c(C#N)c(-c2ccccc2Cl)c1C#N`, with -5.7%; and `CC(C)c1ccc(C=NCCCO)cc1`, with -12.6%. As to `Cc1cc(C)c(NC(=O)C(C)Sc2nnc(-c3cccc(F)c3)n2-c2ccccc2)c(C)c1` (centres undefined), the inhibition is -3.5%. As for `CC(=O)n1nc(C)c2c1C[C@@H]1[C@H]2C1(C)C`, the inhibition was 2.1%. Then `O=[N+]([O-])c1ccc(C2Nc3ccc(OC(F)(F)F)cc3C3C=CCC32)cc1` (centres undefined), with -9.1%. In the case of `Cc1ccccc1NC(=O)c1cnn(-c2ccccc2)c1NC(=O)c1ccco1` it was 7.2%; in that of `COc1ccc(C(=O)ON=C2c3ccccc3-c3ccccc32)cc1OC`, 62.3% (active); in that of `COc1ccc(NC(=O)c2cccc(F)c2)cc1OC`, 9.7%.

As for `Cc1ccc(-c2cc(C(=O)N3CC(C)CC(C)C3)c3ccccc3n2)cc1C` (centres undefined), the inhibition was -17%. Then `CC(C)(O)C#Cc1ccc(C2C3=C(CC(C)(C)CC3=O)OC3=C2C(=O)CC(C)(C)C3)cc1`, with 1.5%. In the case of `O=C(O)CCCN1C(=O)/C(=C/c2ccccc2)SC1=S` it was 8.8%; in that of `Cc1ccc(N(Cc2ccc(C(=O)N3CCCCC3)cc2)S(C)(=O)=O)cc1C`, 13.9%; in that of `O=C1C2C3CC4C2C(=O)C2(c5ccccc5)C1C3C42` (centres undefined), -6.6%. Then `Cc1ccc(-c2cc(C(=O)N3CCCCCC3)c3ccccc3n2)o1`, with 78.1% (active); and `COC(=O)c1cc(NC(=O)c2ccc(-c3cc(Cl)ccc3Cl)o2)cc(C(=O)OC)c1`, with -24.3%.

On to `O=C(NCc1ccco1)Nc1ccncc1`, for which the inhibition was -1.8%. In the case of `Cc1cccc(N2CCN(C(=O)C(Cl)(Cl)Cl)CC2)c1C` it was 5.3%; in that of `O=C1NC(c2ccc(Br)cc2)=N/C1=C/c1ccccc1`, -7.8%; in that of `CCOc1ccc(NC(=O)Nc2cc(C)on2)cc1`, -4.8%. Then `Cc1ccc(NC(=O)c2cc(-c3ccc(C)o3)nc3ccccc23)nc1`, with 2.7%. Then `Nn1c(NCc2ccccc2)nc2ccccc21`, with -4.8%; and `COC(=O)c1ccccc1NC(=O)COc1cccc2ccccc12`, with 3.5%; and `CN(N)c1nc(N2CCCC2)nc(N2CCCC2)n1`, with -2.9%. `CCOc1cc(C(=O)Nc2ncccn2)cc(OCC)c1OCC`: the inhibition was -0.3% and 8.9%. Regarding `Cc1ccc(S(=O)(=O)N(CC(O)CN(C)C)c2cccc3ccccc23)cc1` (centres undefined), the inhibition is 104% (active).

`Cc1ccc(OCC(=O)NCc2ccc(F)cc2)c(Br)c1`: the inhibition was 0%.

With `CC(=O)C1=C(O)C(=O)N(CCN2CCNCC2)C1c1ccc(C)cc1` (centres undefined), the inhibition is 6%. In the case of `CCC(=O)Nc1sc(C(=O)N2CCCCC2)c(C)c1C#N` it was 7.4%. Turning to `COc1ccc(-c2nc3ccccc3c(C(=O)Nc3ccc(C(C)=O)cc3)c2C)cc1`, the inhibition was -9.2%. Turning to `Cc1cccc(C(=O)Nc2cccc(NC(=O)COc3ccccc3Cl)c2)c1`, the inhibition is 105% (active). For `CC(=O)c1ccc(NS(=O)(=O)c2ccccc2[N+](=O)[O-])cc1`, the inhibition was 3%.

`Clc1ccccc1OCCCN1CCOCC1`: the inhibition was -7.9%. In the case of `COc1cc2c(cc1NC(=O)c1c(-c3c(F)cccc3Cl)noc1C)oc1ccccc12` it was -5.8%; in that of `O=C(Nc1cccc(NC(=O)c2ccc(Cl)cc2Cl)c1)c1ccc(-c2ccc([N+](=O)[O-])cc2)o1`, 5.5%; in that of `Cc1ccc(C(=O)N/C(=C\c2sccc2C)C(=O)NCC(C)C)cc1`, 8.2%.

In the case of `O=[N+]([O-])c1ccc(N2CCN(CCO)CC2)cc1NC(c1ccccc1)c1ccccc1`, the inhibition was -10.6%. Then `O=C1NN(c2ccccc2)C(=O)/C1=C/c1ccc(-c2cccc(C(=O)O)c2)o1`, with 18.1%; and `COc1ccc(CCNC(=O)COc2cc(C)c(Cl)c(C)c2)cc1OC`, with 103% (active); and `COC(=O)c1c(-c2ccc(Br)cc2)csc1NC(=O)CCCC(=O)O`, with 8.8%.

Consider `CCc1ccc(N2C(=O)NC(=O)/C(=C\c3cc(Cl)c(O)c(Cl)c3)C2=O)cc1`, for which the inhibition was 2.7%. Then `Cc1cc(Cl)ccc1OCC(=O)O/N=C(\N)c1ccncc1`, with -14.4%; and `COc1ccc(Cl)cc1C(=O)Nc1ccc2c3c(cccc13)CC2`, with -1.6%; and `COC(=O)c1ccc(C(=O)Nc2cc(Cl)ccc2Cl)cc1NC(=O)c1ccccc1C`, with -11.5%. Then `Cc1ccc(N2NC(=O)/C(=C/c3ccc4c(c3)OCO4)C2=O)cc1Cl`, with 66.6% (active); and `COCCCNC(=O)COc1cc(C)c(Cl)c(C)c1`, with 5.1%. Regarding `COc1ccc([N+](=O)[O-])cc1-c1ccc(/C=C(\C#N)c2nc3ccc(C)cc3[nH]2)o1`, the inhibition was 103% (active). `CCc1c(C)sc(NC(=O)C2CCCCC2)c1C(=O)OC(C)C`: the inhibition was 6.5%. In the case of `Cc1cccc(N2C(=O)S/C(=C/c3ccc(N(C)C)cc3)C2=O)c1`, the inhibition is -1.4%.

For `CC1(C)c2ccccc2N(CCO)C12C=Cc1cc([N+](=O)[O-])ccc1O2` (centres undefined), the inhibition is 0.7%. On to `CCCOc1ccc(N2C(=O)CC(NCCc3ccc(Cl)cc3)C2=O)cc1` (centres undefined), for which the inhibition is -18.1%. Then `COc1ccc(CCNC(=O)COc2ccc(Br)cc2)cc1OC`, with -20%; and `CCOc1ccccc1NC(=O)c1c(NC(=O)c2cccs2)sc2c1CCC(C)C2` (centres undefined), with 74.5% (active); and `CC1=NN(c2ccc(S(N)(=O)=O)cc2)C(=O)/C1=C\c1ccc(-c2ccc(Cl)c(C(=O)O)c2)o1`, with 9.9%. In the case of `COc1cc(C(=O)N2CCC(Cc3ccccc3)CC2)c([N+](=O)[O-])cc1OC` it was -4.3%; in that of `O=C(Nc1cccc(O)c1)c1cc2nc(-c3ccc(F)cc3)cc(C(F)(F)F)n2n1`, 4.4%; in that of `O=c1[nH]c2ccc(Br)cc2c(-c2ccccc2)c1C1=NNC(c2ccc([N+](=O)[O-])cc2)C1` (centres undefined), 7.3%. Regarding `Cc1ccc(N2NC(=O)/C(=C/c3ccc(O)c(O)c3)C2=O)cc1C`, the inhibition was -5.6%. Then `COc1ccc(/C=N/n2cnc3sc4c(c3c2=O)CCCC4)cc1OC`, with 1.7%; and `Cc1ccc2ccc3cccc(S(=O)(=O)O)c3c2n1`, with 2.1%; and `O=C1/C(=C/c2ccc(-c3ccc(Cl)cc3C(=O)O)o2)Sc2ccccc21`, with 99% (active). On to `N#Cc1c2c(c(N3CCN(CCO)CC3)n3c1nc1ccccc13)CCCC2`, for which the inhibition was 4.3%. In the case of `COc1ccc(CC(=O)Nc2ccc(-c3ccc(NC(=O)Cc4ccc(OC)cc4)c(OC)c3)cc2OC)cc1` it was -17.3%. Then `Cn1cnnc1Sc1nc2c(c(=O)n(C)c(=O)n2C)n1Cc1ccc(F)cc1`, with -3.2%; and `CCCC(NC(=O)c1ccccc1)C(=O)OCC(=O)Nc1sc2c(c1C(=O)OCC)CCCC2` (centres undefined), with 1.3%; and `O=C(O)C(Sc1nc2ccccc2s1)c1ccccc1` (centres undefined), with -17.3%. Then `COc1ccc(C(=O)Nc2nc3ccc(C)cc3s2)cc1Br`, with 4.5%; and `c1ccc2c(OCCCN3CCOCC3)cccc2c1`, with -6.5%; and `COc1ccc2ccccc2c1/C=N/NC(=O)c1cc(C)[nH]n1`, with 0.2%.

Regarding `CCCCOc1c([N+](=O)[O-])cc([N+](=O)[O-])c2nsnc12`, the inhibition was 10.8%. Then `COc1ccc(-c2nc(-c3ccccc3)no2)c(OC)c1`, with 16.7%; and `Cc1cc(NCCN2CCCCCC2)n2c(nc3ccccc32)c1C#N`, with -9.3%. In the case of `O=C(NC(=O)c1ccccn1)NC(c1ccccc1)c1ccccc1` it was -13% and 2.8%; in that of `Nc1nonc1C(=O)N=Nc1c(O)[nH]c2ccccc12`, -0.8%; in that of `O=C(Cc1c(O)c2ccccc2[nH]c1=O)NCc1ccc(Cl)cc1`, -5.2%. In the case of `O=C(CCCN1C(=O)/C(=C/c2ccccc2)SC1=S)Nc1ccccc1C(=O)O`, the inhibition is 10.4%. Then `O=C(Nc1cccc([N+](=O)[O-])c1)c1ccc2c(c1)C(=O)N(N1C(=O)c3ccccc3C1=O)C2=O`, with -5.9%; and `CCOc1cc(C(=O)Nc2cccc(F)c2)cc(OCC)c1OCC`, with 104% (active); and `O=C(Nc1ccc(OC(F)(F)F)cc1)c1cnn2c(C(F)(F)F)cc(-c3ccco3)nc12`, with 0.1%.

Consider `CN1CCN(CCCCOc2cccc3ccccc23)CC1`, for which the inhibition was 3.9%. In the case of `N#C/C(=C/c1cc(Cl)c(O)c(Cl)c1)C(=O)Nc1cccc(Br)c1` it was 102% (active). Then `CC(C)(C)c1ccc(OCC(=O)Nc2cccc(NC(=O)c3ccccc3)c2)cc1`, with -1.7%.

(Values after PubChem BioAssay AID521 (Sanford-Burnham Center for Chemical Genomics, 2006).)
